Results reported in PubChem BioAssay AID1159580 (chemical genetic matrix, 2015).
Values joined by “and” are separate entries in the source; they are usually repeats but may differ in a detail not shown here. Identical values can stand only once. About 2,000 (36%) of roughly 5,500 compounds were called active. Inconclusive results (about 18%) are left out. Rule as the data show it: active = normalized growth mostly below about 0.91 (no sharp cut-off); inconclusive = no clear call, values can overlap the other calls; inactive = mostly above about 0.92. The list shows a part of the results.

Test: chemical genetic growth profiling, strain panel (AID 1159580);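 also: tested at 20 µM; growth read once vehicle control cultures reached saturation at 30 °C; 1 = growth at the plate median or of vehicle wells; lower values mean less growth of the strain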
Details: S. cerevisiae deletion strains, growth OD

Measured: normalized growth

COc1ccc(C2CC(=O)c3ccc(OC)cc3O2)cc1 (centres undefined)
active: locus YBR009C, strain hhf1, hits give low values 0.854 | locus YBR021W, strain FUR4, hits give low values 0.805 | locus YDL074C, strain BRE1, hits give low values 0.689 | locus YDL192W, strain arf1, hits give low values 0.891 | locus YDR162C, strain NBP2, hits give low values 0.74 | locus YDR195W, strain ref2 1.19 [resistant] | locus YDR318W, strain mcm21, hits give low values 0.906 | locus YDR392W, strain spt3, hits give low values 0.538 | locus YDR502C, strain sam2, hits give low values 0.882 | locus YEL061C, strain CIN8, hits give low values 0.905 | locus YER155C, strain BEM2 (second series), hits give low values 0.683 | locus YER167W, strain BCK2, hits give low values 0.89 | locus YGL086W, strain mad1, hits give low values 0.898 | locus YGL240W, strain doc1, hits give low values 0.786 | locus YGL248W, strain PDE1, hits give low values 0.843 | locus YGL253W, strain hxk2, hits give low values 0.891 | locus YGR135W, strain pre9, hits give low values 0.857 | locus YGR229C, strain SMI1, hits give low values 0.504 | locus YGR252W, strain gcn5, hits give low values 0.628 | locus YHR030C, strain SLT2, hits give low values 0.744 and 0.843 | locus YHR129C, strain ARP1, hits give low values 0.882 | locus YHR142W, strain chs7, hits give low values 0.842 | locus YIL066C, strain RNR3, hits give low values 0.793 | locus YIR030C, strain dcg1, hits give low values 0.92 | locus YJL095W, strain BCK1, hits give low values 0.523 and 0.838 | locus YJL164C, strain tpk1, hits give low values 0.898 | locus YJL166W, strain qcr8, hits give low values 0.859 | locus YJR066W, strain TOR1, hits give low values 0.805 | locus YKL009W, strain mrt4, hits give low values 0.862
inactive: locus YAL021C, strain ccr4, hits give low values 0.953 | locus YAL026C, strain drs2, hits give low values 0.939 | locus YAL030W, strain snc1, hits give low values 0.954 | locus YBL061C, strain skt5, hits give low values 0.948 | locus YBR023C, strain chs3, hits give low values 0.915 | locus YBR171W, strain sec66, hits give low values 0.936 | locus YBR229C, strain ROT2, hits give low values 0.963 | locus YBR231C, strain swc5, hits give low values 0.921 | locus YBR279W, strain paf1, hits give low values 0.95 | locus YCL011C, strain gbp2, hits give low values 0.928 | locus YCL016C, strain dcc1, hits give low values 0.939 | locus YCL029C, strain bik1, hits give low values 0.923 | locus YCL061C, strain MRC1, hits give low values 0.932 | locus YCL069W, strain vba3, hits give low values 0.961 | locus YCR088W, strain abp1, hits give low values 0.957 | locus YDL005C, strain med2, hits give low values 0.96 | locus YDL035C, strain GPR1, hits give low values 0.872 | locus YDL040C, strain nat1, hits give low values 0.956 | locus YDL101C, strain DUN1, hits give low values 0.9 | locus YDL185W, strain tfp1, hits give low values 0.938 | locus YDR001C, strain nth1, hits give low values 0.951 | locus YDR069C, strain doa4, hits give low values 0.953 | locus YDR101C, strain arx1, hits give low values 0.93 | locus YDR137W, strain rgp1, hits give low values 0.966 | locus YDR159W, strain sac3, hits give low values 0.929 | locus YDR297W, strain sur2, hits give low values 0.948 | locus YDR334W, strain swr1, hits give low values 0.961 | locus YDR335W, strain msn5, hits give low values 0.953 | locus YDR388W, hits give low values 0.955 | locus YEL003W, strain gim4, hits give low values 0.94 | locus YEL037C, strain rad23, hits give low values 0.962 | locus YEL061C, strain CIN8 (second series), hits give low values 0.967 | locus YER015W, strain faa2, hits give low values 0.96 | locus YER016W, strain bim1, hits give low values 0.963 | locus YER110C, hits give low values 0.937 | locus YER111C, strain swi4, hits give low values 0.959 | locus YER155C, strain BEM2, hits give low values 0.979 | locus YFR010W, strain ubp6, hits give low values 0.954 | locus YGL078C, strain dbp3, hits give low values 0.958 | locus YGL167C, strain pmr1, hits give low values 0.938 | locus YGL173C, strain kem1, hits give low values 0.931 | locus YGL227W, strain vid30, hits give low values 0.959 | locus YHR013C, strain ard1, hits give low values 0.866 | locus YHR027C, strain rpn1, hits give low values 0.965 | locus YHR079C, strain IRE1 (second series), hits give low values 0.97 | locus YHR079C, strain IRE1, hits give low values 0.878 | locus YHR094C, strain hxt1, hits give low values 0.956 | locus YHR200W, strain rpn10, hits give low values 0.929 | locus YIL073C, strain SPO22, hits give low values 0.772 | locus YIL125W, strain kgd1, hits give low values 0.94 | locus YJL092W, strain hpr5, hits give low values 0.957 | locus YJL095W, strain BCK1 (second series), hits give low values 0.927 | locus YJL115W, strain asf1, hits give low values 0.954 | locus YJL129C, strain trk1, hits give low values 0.992 | locus YJL134W, strain LCB3, hits give low values 0.975 | locus YJL154C, strain vps35, hits give low values 0.977 | locus YJL168C, strain set2, hits give low values 0.95 | locus YJL187C, strain SWE1 (second series), hits give low values 0.868 | locus YJL187C, strain SWE1, hits give low values 0.948 | locus YJR043C, strain POL32, hits give low values 0.861
